Screening data deposited in PubChem by The Scripps Research Institute Molecular Screening Center.
A selection: hits, their analogues and other compounds. The true share with any hit is near 3.4%.
TEAD-YAP block: TEAD-YAP interaction inhibition; HEK-TIYL cells, TEAD-Gal4/YAP UAS-luciferase luminescence; inhibition, % at 9.12 µM; 640,000 tested, 1.4% active; in the data active means inhibition above about 32%
GPR151 activ: activators of human GPR151; Q8TDV0; PathHunter beta-arrestin GPR151 cells, luminescence; activation, % at 11.2 µM; 650,000 tested, 1% active; in the data active means activation above about 4.9%
Target sequence (Q8TDV0 whole entry, looked up): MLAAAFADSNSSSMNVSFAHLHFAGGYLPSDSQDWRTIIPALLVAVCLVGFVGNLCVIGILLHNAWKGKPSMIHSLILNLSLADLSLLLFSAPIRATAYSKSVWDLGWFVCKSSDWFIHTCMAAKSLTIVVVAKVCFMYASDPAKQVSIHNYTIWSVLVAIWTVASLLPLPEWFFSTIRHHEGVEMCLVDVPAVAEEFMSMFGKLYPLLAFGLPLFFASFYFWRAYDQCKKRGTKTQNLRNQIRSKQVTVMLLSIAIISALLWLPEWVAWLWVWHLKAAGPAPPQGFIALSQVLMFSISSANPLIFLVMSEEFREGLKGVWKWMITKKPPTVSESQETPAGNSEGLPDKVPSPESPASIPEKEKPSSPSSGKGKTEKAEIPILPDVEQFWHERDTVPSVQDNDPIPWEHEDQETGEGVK
FBW7 act: human FBW7 E3 ligase activation, primary screen | Q969H0 | AlphaScreen FBW7–phospho-cyclin E peptide binding, activator screen | normalized activity (activation), % at 26.1 µM | 650,000 tested, 0.13% active; in the data active means normalized activity above about 1.9%;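 further: purified mutant Fbw7 with reduced substrate affinity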
MITF primary: human MITF inhibition, primary screen. O75030. AlphaScreen MITF homodimerization, bead proximity signal. inhibition, % at 2.6 µM. 650,000 tested, 0.91% active; in the data active means inhibition above about 50%
MITF confirm: human MITF inhibition, confirmation; shares compounds with MITF primary; AlphaScreen MITF homodimerization, biotin/His-MITF beads; inhibition, % at 2.6 µM; 4,700 tested, 16% active;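 active means inhibition above a cutoff derived from the DMSO control wells, cut at about 28% in these data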;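 further: inhibitors lower the bead chemiluminescence by keeping MITF from dimerizing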
AlphaScreen intf2: counter-screen: compounds optically interfering with AlphaScreen | 4,700 tested, 7.6% active | LysRS AlphaScreen counterscreen, signal interference, triplicate | inhibition, % at 2.6 µM | shares compounds with MITF primary;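 active means inhibition above a cutoff derived from the DMSO control wells, cut at about 30% in these data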
A number is an active result; 0 = inactive; - = not tested or not shown; ! = a repeat was not active.

SMILES	TEAD-YAP block	GPR151 activ	FBW7 act	MITF primary	MITF confirm	AlphaScreen intf2
NC(=O)c1ccc(-c2nc(NCc3cccnc3)c3ncn(-c4ccccc4)c3n2)cc1	54.9	0	0	0	-	-
Cc1cccc(C)c1NC(=O)C(=O)NCCc1ccccc1	0	0	0	0	-	-
CCOC(=O)c1ccc(NC(=O)CC2C(=O)N(c3ccc(F)cc3)C(=S)N2CCc2ccc(OC)c(OC)c2)cc1 (stereo unspecified)	0	0	0	72!	0	0
Fc1cccc(CN2CCN(C3CCCCCC3)CC2)c1	0	0	0	66	0	0
COc1ccc2c3c(cccc13)N(C(C)=O)N=C2C	0	0	0	0	-	-
Cc1ccc(NC(=O)CSc2nc3ccccc3c(=O)n2CCC(=O)NCCc2ccccc2)cc1	0	0	0	0	-	-
COc1cc(-c2cn[nH]c2)cc2c(=O)[nH]c([C@@H](N)Cc3cccc(F)c3)nc12	68	0	0	0	-	-
O=C1CCCN1CCCNc1ccc(Cl)nn1	0	0	0	84	0	0
CCC(C)(C)c1ccc(OCCN2CCNCC2)c(Cl)c1	0	0	0	60.8	0	0
COc1ccccc1CCNC(=O)CCCn1cccc1	0	0	0	0	-	-
O=C(c1cc(-c2cccc(O)c2)on1)N1CCCCC1	67	0	0	0	-	-
Cc1ccc(-c2noc(CN(C(=O)COc3ccccc3)C(C)C)n2)cc1	0	0	0	0	-	-
CC(=O)OCCCNc1cc(NCc2ccccc2Cl)c2nonc2c1[N+](=O)[O-]	0	0	0	0	-	-
CC1=CCC2C(=O)N(Cc3ccccc3)C(=O)C2C1 (stereo unspecified)	0	0	0	0	-	-
C=CCNCCOCCOc1ccc(C)cc1Br	0	0	0	60	0	0
O=C(NCc1ccccc1Cl)c1ccc2c(=O)n(CCc3ccccc3)c(SCc3cccc([N+](=O)[O-])c3)nc2c1	0	0	0	0	-	-
COc1ccc(CN2CCN(Cc3cccc(Cl)c3)CC2)cc1OC	0	0	0	82	0	0
c1coc(-c2ncc3ccccn23)c1	0	0	0	0	-	-
COc1cc2nc(CN(C)Cc3cc(C)no3)nc(N)c2cc1OC	0	0	0	0	-	-
CC(C)CC(=O)N1CCN(CCCc2ccccc2)CC1	0	0	0	52	0	0
COc1ccc(C(NC(C)=O)c2cc([N+](=O)[O-])c3cccnc3c2O)cc1 (stereo unspecified)	0	0	0	0	-	-
COc1ccc(NC(=S)NCC(c2ccco2)N2CCCC2)cc1 (stereo unspecified)	0	0	0	0	-	-
CC1(C)Cc2cccc(OCc3ccc(C(=O)NCc4ccncc4)cc3)c2O1	0	0	0	59	0	0
Cc1c(CN2CCN(C3CCN(C(C)C)CC3)C(CCO)C2)cnn1C (stereo unspecified)	0	0	0	84	0	0
NCCCNc1c2c(nc3cc(-c4ccc(Cl)cc4)nn13)CCC2	0	0	0	54.2	0	0
SMILES	TEAD-YAP block	GPR151 activ	FBW7 act	MITF primary	MITF confirm	AlphaScreen intf2
COc1ccc2ccccc2c1CN1CCN(C(=O)c2ccncc2)CC1	0	0	0	65	0	0
COc1cc(CNc2cccc(C)c2)cc(OC)c1OC	0	0	0	55.3	0	0
CC[n+]1c(-c2ccc([N+](=O)[O-])cc2)csc1Nc1cccc2ccccc12	0	0	0	0	-	-
CCOC(=O)N1CCN(C(=O)C2CCN(Cc3cc(OC)ccc3OC)CC2)CC1	0	0	0	0	-	-
COc1ccc(C(=O)Nc2nnc(S(=O)(=O)N3c4ccc(C)cc4CC3C)s2)cc1 (stereo unspecified)	0	0	0	0	-	-
O=C(CCCn1c(SCC(=O)c2ccccc2)nc2ccccc2c1=O)NCc1cccc(Cl)c1	0	0	0	0	-	-
CC(=O)c1ccc(N2CCN(Cc3ccccc3[N+](=O)[O-])CC2)cc1	0	0	0	51	0	0
CCCCC[C@H](O)/C=C/[C@H]1[C@H](O)CC(=O)[C@@H]1CCCCC(=O)O	-	0	-	0	-	-
Cc1ccccc1CN1CCN(CCOCCO)CC1	0	0	0	69	0	0
CC(NCc1cccnc1)C(=O)Nc1ccccc1 (stereo unspecified)	0	0	0	75	0	0
O=P(O)(O)O[C@@H]1[C@H](O)[C@H](O)[C@@H](OP(=O)(O)O)[C@H](OP(=O)(O)O)[C@H]1O	-	0	-	54!	0	0
N#Cc1c(N)nc(SCc2ccc(Cl)c(Cl)c2)c(C#N)c1-c1cccs1	0	0	0	0	-	-
COc1cc(CN2CCN(C3CCCC(C)C3)CC2)cc(OC)c1O (stereo unspecified)	0	0	0	74	0	0
CCc1ccc(CN2CCN(Cc3ccc4ccccc4c3)CC2)cc1	0	0	0	64	0	0
O=C(CC(NCc1ccccn1)C(=O)O)Nc1ccc(F)cc1 (stereo unspecified)	0	0	0	108	102	100
O=C(Nc1nnc(-c2cccs2)s1)c1ccc(F)cc1	0	0	0	0	-	-
c1ccc(CNc2nc(Nc3cccnc3)nc3c2ncn3-c2ccsc2)cc1	0	0	0	0	-	-
O=C(Cn1ncc(Cl)c(Cl)c1=O)NCC1CCCO1 (stereo unspecified)	0	0	0	0	-	-
COc1cccc(C(=O)Nc2nnc(CCS(=O)(=O)c3ccc(Br)cc3)s2)c1	0	0	0	0	-	-
Cc1nn(C)c(C)c1-c1nc(Nc2ccc(Oc3ccccc3)cc2)c2ncn(-c3ccccc3)c2n1	0	0	0	0	-	-
CCc1c(C)sc2nc(C(C)C)n3c(=O)[nH]nc3c12	0	0	0	0	-	-
O=[N+]([O-])c1ccc(Nc2nc(-c3ccncc3)cs2)cc1	0	0	0	51	0	0
COc1ccc(-c2c(C)oc3cc(OCC(N)=O)ccc3c2=O)cc1OC	0	0	0	61	0	0
Cc1ccc(NC(=O)c2sccc2-n2cccc2)cc1	0	0	0	59	0	0
CC(C)Cc1ccc(S(=O)(=O)N2CCCC(C)C2)cc1 (stereo unspecified)	0	0	0	0	-	-
SMILES	TEAD-YAP block	GPR151 activ	FBW7 act	MITF primary	MITF confirm	AlphaScreen intf2
CC1NC(=O)NC1CCCCCC(=O)OCC(=O)c1ccccc1 (stereo unspecified)	0	0	0	115	118	100
CCCN(CC(=O)Nc1cc(Cl)ccc1Cl)CN1C(=O)NC2(CCCC2)C1=O	0	0	0	0	-	-
CCOc1ccc(-c2noc(CCC(=O)Nc3ccccc3OC)n2)cc1OC	0	0	0	0	-	-
COC(=O)N/N=C\c1ccc(OC(=O)c2ccco2)cc1	0	0	0	0	-	-
CCc1ccc(CN2CCN(C3CCC(C)CC3)CC2)cc1 (stereo unspecified)	0	0	0	69	0	0
COc1ccc(-c2[nH]nc3c2C(c2ccc(C(F)(F)F)cc2)C(C#N)=C(N)O3)cc1OC (stereo unspecified)	0	0	0	0	-	-
CS(=O)(=O)N1CCN=C1SCc1ccccc1F	0	0	0	52	0	0
